High-throughput results from PubChem BioAssay.
PABP polyA inh – blocks human PABP binding to poly(A) RNA. P11940. fluorescence polarization. inhibition, % at 35 µM. 290,000 compounds, 1% hits. AID 2014;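 note: calls also rest on retests at 20 µM and on dose response follow-up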
Target sequence (P11940 whole entry, looked up): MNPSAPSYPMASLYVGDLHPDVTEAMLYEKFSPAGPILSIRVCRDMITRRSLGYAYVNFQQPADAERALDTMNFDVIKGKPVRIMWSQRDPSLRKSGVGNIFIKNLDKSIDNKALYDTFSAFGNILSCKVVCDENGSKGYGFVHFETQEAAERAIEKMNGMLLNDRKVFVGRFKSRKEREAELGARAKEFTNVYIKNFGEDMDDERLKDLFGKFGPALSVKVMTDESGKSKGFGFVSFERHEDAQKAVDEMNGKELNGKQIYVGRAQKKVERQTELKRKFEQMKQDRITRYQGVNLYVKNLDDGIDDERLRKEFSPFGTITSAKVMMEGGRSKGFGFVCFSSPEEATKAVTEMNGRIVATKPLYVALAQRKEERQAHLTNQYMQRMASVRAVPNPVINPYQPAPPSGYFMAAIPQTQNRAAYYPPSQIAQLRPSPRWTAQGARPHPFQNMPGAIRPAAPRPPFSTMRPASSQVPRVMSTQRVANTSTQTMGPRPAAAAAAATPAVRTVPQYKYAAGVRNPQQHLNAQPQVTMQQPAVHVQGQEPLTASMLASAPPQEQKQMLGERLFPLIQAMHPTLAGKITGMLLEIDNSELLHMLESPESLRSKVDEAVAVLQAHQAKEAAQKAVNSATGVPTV
PABP1 MLLE inh – blocks PAM2 peptide binding to the PABP1 MLLE domain; P11940; GST-MLLE / FITC-PAM2 fluorescence polarization; inhibition, % at 20 µM; 360,000 compounds, 0.36% hits; AID 588489; in the data active = inhibition above about 35%, passing the limit was not always enough;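 note: plate controls were DMSO wells with GST-MLLE for no effect and wells lacking GST-MLLE protein for full effect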
eIF4H FP inh – inhibitors of RNA binding by human eIF4H; Q15056; eIF4H fluorescence polarization binding assay; 290,000 compounds, 0.94% hits; inhibition, % at 35 µM;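 note: calls also rest on retests at 20 µM and on dose response follow-up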
CendR NRP1 mod – modulators of CendR peptide binding to human neuropilin-1 | inhibition, % at 25 µM | FAM-RPARPAR peptide binding to NRP-1, fluorescence polarization | 360,000 compounds, 0.85% hits;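 active = inhibition or corrected inhibition above about 18%, plus a signal ratio from 0.5 to 1.5, limit read from the data, passing the limit was not always enough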
* marks the source's active call; other numbers are inactive results; ? = inconclusive; · = no result shown; + = active, no number. An excerpt weighted towards active compounds, which were near 2.1% of everything screened. Unless noted, the rule behind the calls is not given here.

SMILES	PABP polyA inh	PABP1 MLLE inh	eIF4H FP inh	CendR NRP1 mod
COc1ccc(CN2C(=O)NC(=O)/C(=C/c3ccoc3)C2=O)cc1	?	-104.2	?	-145.1
COC(=O)C1=C(c2ccc(-c3ccccc3)c(F)c2)C[C@@H]2CC[C@H]1N2C(=O)NCCOc1ccccc1Cl	·	10.8	·	3.0
CCCCn1c(N)c(C(=O)NCCN2CCOCC2)c2nc3ccccc3nc21	-3.3	-23.4	-1.6	-14.3
CCOC(=O)c1c(N)n(CCN2CCCCC2)c2nc3ccccc3nc12	105.4*	-12.4	94.5*	-7.1
CN1CCc2cc(O)cc3c2[C@H]1Cc1ccc(O)c(O)c1-3	·	17.5	·	1.8
COC(=O)C1=C(c2ccc(OC(F)(F)F)cc2)C[C@@H]2CC[C@H]1N2C(=O)N1CCCC1	·	0.2	·	-1.4
COc1cc(N2CCOCC2)ccc1/C=C1\C(=O)NC(=O)N(C2CCCCC2)C1=O	-1.7	-20.3	?	-19.3
CN1C(=O)NC(=O)/C(=C/c2ccc([N+](=O)[O-])o2)C1=O	48.8*	·	?	·
COCCNC(=O)c1c(NC(=O)c2ccco2)n(Cc2ccccc2)c2nc3ccccc3nc12	15.1	6.3	17.7	-73.2
COC(=O)C1=C(c2ccc(F)cc2OCc2ccccc2)C[C@@H]2CC[C@H]1N2C(=O)NCCO	·	-1.1	·	1.1
CN1C(=O)NC(=O)/C(=C/c2ccc([N+](=O)[O-])s2)C1=O	37.5*	22.5	63.7*	-6.4
COC(=O)C1=C(c2cccc(C#N)c2)C[C@@H]2CC[C@H]1N2C(=O)NCCc1ccccc1	·	5.7	·	26.3*
COC(=O)C1=C(c2ccc(OC(F)(F)F)cc2)C[C@@H]2CC[C@H]1N2C(=O)N1CCC(C)CC1	·	13.4	·	28.7*
CCCCn1c(NS(=O)(=O)c2ccccc2)c(C(=O)OCC)c2nc3ccccc3nc21	63.6*	-4.4	+	-7.0
O=c1[nH]c(=O)n(CCC2=CCCCC2)c(O)c1/C=N/Nc1cccc2ccccc12	35.1*	2.7	?	-32.6
CC(=NCCC(c1ccccc1)c1ccccc1)c1c(O)n(C)c(=O)n(C)c1=O	-0.3	1.3	-8.7	5.7
O=S1(=O)CCN(CCc2c[nH]c3ccccc23)CC1	59.9*	8.2	+	-2.3
C=CCn1c(O)c(C=Nc2ccc(F)cc2)c(=O)[nH]c1=O	-6.0	-3.4	6.3	6.3
CCN1C(=O)NC(=O)/C(=C\c2ccc(N3CCOCC3)cc2OC)C1=O	77.6*	·	?	·
CC1=CC(O)C(O)C2(C)C1CC1OC(=O)CC3C(C)C(O)C(=O)C2C13CO (stereo unspecified)	·	0.1	·	7.1
CCOP(=O)(Nc1ccc2c(c1)C(=NNC(N)=S)c1ccccc1-2)OCC	·	23.2	·	-1.6
COC(=O)C1=C(c2ccc(C(C)=O)cc2)C[C@@H]2CC[C@H]1N2C(=O)N1CCC(O)CC1	·	-1.4	·	29.2*
CC(C)C(NC(=O)C(C(C)C)N(C)C)C(=O)N(C)C(C(=O)N1CCCC1C(=O)N1CCCC1C(=O)NCc1ccccc1)C(C)C (stereo unspecified)	·	0.2	·	-10.4
COC(=O)C1=C(c2ccc(F)cc2OCc2ccccc2)C[C@@H]2CC[C@H]1N2C(=O)NCCNC(C)=O	·	1.1	·	30.3*
COCCCNC(=O)c1c(NC(=O)c2ccccc2Cl)n(Cc2ccccc2)c2nc3ccccc3nc12	59.4	-12.0	41.7*	-53.3
SMILES	PABP polyA inh	PABP1 MLLE inh	eIF4H FP inh	CendR NRP1 mod
CC(C)CN1Cc2cc(-c3ccccc3)ccc2-n2nncc2C1	·	0.9	·	7.3
O=C1NC(=O)C(=Cc2cc3c(cc2[N+](=O)[O-])OCO3)C(=O)N1	+	29.5	97.6*	-5.7
CN(C)C1=NC(N(C)C)=NP(N(C)C)(N(C)C)=N1	0.2	5.5	4.4	1.1
O=C1NC(=O)N(c2ccccc2)C(=O)/C1=C\c1ccc([N+](=O)[O-])o1	56.6*	·	78.0*	·
CC(C)(C)n1nnnc1C(c1ccnc2ccccc12)N1CCC2(CC1)C(=O)NCN2c1ccccc1 (stereo unspecified)	·	-1.5	·	36.4*
COc1ccc(CN2C(=O)NC(=O)/C(=C/c3ccc(OC)c(OC)c3OC)C2=O)cc1	48.1	-0.5	68.6*	-12.0
COc1ccc(/C=C2\C(=O)NC(=O)N(CCC3=CCCCC3)C2=O)c(OC)c1	-0.8	-8.3	?	-10.4
C=CCn1c(O)c(C=Nc2ccc(N(CC)CC)cc2)c(=O)[nH]c1=O	62.0*	-6.2	53.8*	-38.0
CC(C)(C)C(=O)c1cn(CC(=O)NCc2ccco2)c2ccccc12	57.9*	-142.9	-10.4	-10.5
CC(C)C1C(C#N)=C(N)Oc2c1c(=O)oc1ccccc21 (stereo unspecified)	·	10.1	·	2.5
O=C1NC(=O)C(=Cc2csc3ccccc23)C(=O)N1	17.2	40.7*	37.9	-2.5
CCCC1(CC(C)C)C(=O)NC(=S)NC1=O	·	27.2	·	17.7
CC12CCC3c4ccc(OP(=O)(N5CC5)N5CC5)cc4CCC3C1CCC2=O (stereo unspecified)	·	5.5	·	26.3*
COc1ccc(OC)c(N2C(=O)NC(=O)/C(=C\c3ccc([N+](=O)[O-])s3)C2=O)c1	10.2	17.6	68.6	-12.1
CC(C)(C)n1nnnc1C(c1cccc2ccccc12)N1CCC2(CC1)C(=O)NCN2c1ccccc1 (stereo unspecified)	·	16.8	·	7.6
O=C(Nc1ccc(F)cc1)N1Cc2ccccc2-n2nncc2C1	·	-11.0	·	1.0
O=C1NC(=O)C(=Cc2ccc(-c3ccccc3[N+](=O)[O-])o2)C(=O)N1	39.5	17.1	14.7	-15.0
COc1ccc2[nH]c(C)c(CCNCc3cc(OC)c(OC)c(OC)c3)c2c1	2.2*	-3.1	94.0*	-0.2
Cc1ccc(N2CCNCC2C)cc1 (stereo unspecified)	·	5.2	·	-15.7
O=C1NC(=O)C(=Cc2ccccc2[N+](=O)[O-])C(=O)N1	·	30.9	·	25.4*
COc1ccc(CN2C(=O)NC(=O)/C(=C/c3cc(OC)c(OC)c(OC)c3)C2=O)cc1	44.3*	19.0	?	-4.9
O=c1[nH]c(=O)n(-c2cccc3ccccc23)c(O)c1C=NCCCn1ccnc1	-8.0	7.5	-1.1	5.8
COc1ccc(CN2Cc3cc(-c4cccc(F)c4)ccc3-n3nncc3C2)cc1	·	1.7	·	-21.4
CN(C)c1ccc(N=Cc2c(O)n(CCC3=CCCCC3)c(=O)[nH]c2=O)cc1	57.2	-28.8	1.2	61.0*
Cc1ccc(N2C(=O)NC(=O)C(CCc3ccccn3)(Cc3cccc(Cl)c3Cl)C2=O)cc1 (stereo unspecified)	9.2	16.9	2.7	-6.5
SMILES	PABP polyA inh	PABP1 MLLE inh	eIF4H FP inh	CendR NRP1 mod
CN(C(=O)Oc1cccc2ccccc12)C1C=CCC1 (stereo unspecified)	·	-0.6	·	-3.0
CCC(C)NC(=O)c1c(N)n(CCCOC)c2nc3ccccc3nc12 (stereo unspecified)	68.4*	7.8	60.6*	-11.9
COc1ccc(C(=O)C(C)(C)NO)cc1	17.9	7.3	4.3	29.1*
CCOC(=O)COc1ccc(/C=C2\C(=O)NC(=S)N(c3ccc(OC)cc3)C2=O)cc1OC	-10.2	39.3*	-5.6	2.1
C=Cn1ccnc1P(=S)(c1ccc(Cl)cc1)c1nccn1C=C	-10.9	8.6	-6.7	-5.2
CN1CCc2cc3c(c4c2C1Cc1ccccc1-4)OCO3 (stereo unspecified)	?	97.3	?	51.3*
